Among the data in ChEMBL document CHEMBL4808148, “HDAC6 screening dataset using tau-based substrate in an enzymatic assay yields selective inhibitors and activators” (2021) are inhibition values, retold here.

Molecules are shown by their SMILES. The whole screen tested about 5,600 compounds, of which about 390 (7%) showed an effect of 50% or more. The full list was thinned out, with strong results kept by preference.

In general, inhibition refers to the relative decrease from the control value, in per cent.

For the test, the target named is T1, Protein deacetylase HDAC6 (Homo sapiens) (UniProt Q9UBN7).
T1 sequence (whole entry): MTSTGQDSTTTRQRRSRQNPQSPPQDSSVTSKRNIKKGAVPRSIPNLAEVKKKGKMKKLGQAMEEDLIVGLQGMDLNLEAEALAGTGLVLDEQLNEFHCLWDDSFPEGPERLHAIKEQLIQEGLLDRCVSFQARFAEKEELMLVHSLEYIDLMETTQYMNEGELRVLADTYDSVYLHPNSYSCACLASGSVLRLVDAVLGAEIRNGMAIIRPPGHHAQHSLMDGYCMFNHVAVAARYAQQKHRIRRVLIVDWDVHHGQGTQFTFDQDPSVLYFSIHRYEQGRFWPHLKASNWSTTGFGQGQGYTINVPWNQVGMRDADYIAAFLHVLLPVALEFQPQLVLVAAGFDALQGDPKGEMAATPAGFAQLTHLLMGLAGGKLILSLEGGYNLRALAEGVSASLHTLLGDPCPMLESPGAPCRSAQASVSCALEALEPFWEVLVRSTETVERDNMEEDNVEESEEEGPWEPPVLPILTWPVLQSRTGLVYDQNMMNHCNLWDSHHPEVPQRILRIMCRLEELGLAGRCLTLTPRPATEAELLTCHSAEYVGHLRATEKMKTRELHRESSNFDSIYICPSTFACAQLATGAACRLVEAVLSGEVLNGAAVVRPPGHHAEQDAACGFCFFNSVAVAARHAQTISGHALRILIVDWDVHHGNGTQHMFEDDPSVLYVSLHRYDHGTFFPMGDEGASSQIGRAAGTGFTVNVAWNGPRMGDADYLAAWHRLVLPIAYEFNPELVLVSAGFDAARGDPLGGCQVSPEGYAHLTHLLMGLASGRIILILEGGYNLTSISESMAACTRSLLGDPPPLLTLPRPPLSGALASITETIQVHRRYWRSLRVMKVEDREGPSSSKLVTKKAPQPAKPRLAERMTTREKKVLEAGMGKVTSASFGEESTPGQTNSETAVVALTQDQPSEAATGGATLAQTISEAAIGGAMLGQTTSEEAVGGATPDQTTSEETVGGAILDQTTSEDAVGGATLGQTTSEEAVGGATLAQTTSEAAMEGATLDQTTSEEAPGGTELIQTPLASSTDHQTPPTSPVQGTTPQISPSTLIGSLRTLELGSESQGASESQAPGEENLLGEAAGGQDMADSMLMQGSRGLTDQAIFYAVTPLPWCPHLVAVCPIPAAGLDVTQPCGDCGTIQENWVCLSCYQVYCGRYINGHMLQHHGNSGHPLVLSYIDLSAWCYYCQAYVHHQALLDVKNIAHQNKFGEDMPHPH
The conditions noted are these: at 10 µM.
For the molecule `COc1cc2nc(N3CCN(C(=O)C4COc5ccccc5O4)CC3)nc(N)c2cc1OC` (stereo not drawn), the inhibition was 6.59%.
In the case of `CCO[C@@H](Cc1ccc(OCCc2ccc(OS(C)(=O)=O)cc2)cc1)C(=O)O` it was -7.27%.
Regarding `C[C@H]1CN(C[C@H](Cc2ccccc2)C(=O)NCC(=O)O)CC[C@@]1(C)c1cccc(O)c1`, the inhibition was 72.7%.
The value for `NC(C(=O)O)c1ccc(C(=O)O)c(C(=O)O)c1` (racemic) was 1.97%; that for `O=C(CCCc1ccc(-c2ccccc2F)cc1)Nc1ccc(O)cc1` was 24%; that for `Cc1cc(NC(=O)Nc2ccc(N(C)C)cc2)c2cc(F)cc(F)c2n1` was 9.39%.
In the case of `O=C(Nc1cnn2ccc(N3CCC[C@@H]3c3cc(F)ccc3F)nc12)N1CC[C@H](O)C1` it was 28.9%.
The value for `Cc1cc(C)c2c(c1)[C@@H](N(Cc1cc(C(F)(F)F)cc(C(F)(F)F)c1)c1nnn(C)n1)CCCN2C[C@H]1CC[C@H](C(=O)O)CC1` was 4.11%.
As for `COc1cc2nc(C3CC3)nc(N3CCN(c4ccccc4OC)CC3)c2cc1OC`, the inhibition amounted to 89.3%.
The value for `O=c1c(O)c(-c2ccc(O)cc2O)oc2cc(O)cc(O)c12` was 92.5%; that for `CCCC1(CCC)CCC2(CCN(CCCN(CC)CC)C2)CC1` was -1.4%.
The value for `COc1cc(C=O)ccc1O` was -4.44%; that for `CCCCN1CCCC1CNC(=O)c1cc(C#N)c2ccccc2c1OC` (stereo not drawn) was 6.77%.
The value for `CCCCc1nn(-c2ccccc2C(F)(F)F)c(=O)n1Cc1ccc(-c2ccccc2S(=O)(=O)NC(=O)c2sccc2C)cc1` was 30.6%; that for `O=C(O)c1ccccc1Nc1cccc(OCc2ccc3ccccc3n2)c1` was 14.8%; that for `Cc1ccc(N2CCN(CCC3NC(=O)c4ccccc43)CC2)cc1C` (stereo not drawn) was 0.62%.
Consider `CC(C)=CCC/C(C)=C/CC/C(C)=C/CC[C@]1(C)CCc2cc(O)cc(C)c2O1`, for which the inhibition amounted to -4.35%.
In the case of `COc1cc(C[C@H]2c3cc(OC)c(OC)cc3CCN2C)c(Oc2cc3c(cc2OC)-c2c(OC)c(OC)cc4c2[C@H](C3)N(C)CC4)cc1OC` it was 33.6%; in that of `Cc1n[nH]c(C)c1Cc1sc2c(c1C(=O)N1C[C@H](O)CO1)c(=O)n(C)c(=O)n2CC(C)C`, 39.2%; in that of `Nc1nc(NC[C@H]2CC[C@H](CNS(=O)(=O)c3cccc4ccccc34)CC2)nc2ccccc12`, 9.28%.
The value for `O=C(O)C1CCCN(CCC=C(c2ccccc2)c2ccccc2)C1` (stereo not drawn) was 18.1%.
Turning to `COc1ccccc1N1CCN(CCn2c(=O)[nH]c3c([nH]c4ccccc43)c2=O)CC1`, the inhibition came to 3.49%.
In the case of `CC(C)(Sc1ccc(CCN(CCCCC2CCCCC2)C(=O)NC2CCCCC2)cc1)C(=O)O` it was 10.4%.
